26 sequences from article doi:10.1101/2024.03.05.583629 can be followed below.

The target of the experiment is pT7_6His-AlfaTag-HOXD13 (human, UniProt P35453 263-343). As to the kind of experiment: PADIT-seq. As to conditions: dsDNA, one strand shown.
Sequence of pT7_6His-AlfaTag-HOXD13 (P35453 263-343): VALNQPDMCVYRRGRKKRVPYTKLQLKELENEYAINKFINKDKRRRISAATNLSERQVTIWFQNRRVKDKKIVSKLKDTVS
In the case of “CTCGAGGATATCAAGATCTGGCCTCGGCGGGCTAAAAGGAACCTCTAGCTAGCCGACTCACTATAGGGATAATCGCCCTGAGCAAAGACC”, the binding signal is -0.851 ± 0.105 log2FC.

Sequence “CTCGAGGATATCAAGATCTGGCCTCGGCCCTTGGGCGGGAACCTCTAGCTAGCCGACTCACTATAGGGATAATCGCCCTGAGCAAAGACC” gave a binding signal of -0.886 ± 0.123 log2FC.

Sequence “CTCGAGGATATCAAGATCTGGCCTCGGCCAAATAAAAGGAACCTCTAGCTAGCCGACTCACTATAGGGATAATCGCCCTGAGCAAAGACC” displayed a binding signal of 2.65 ± 0.0828 log2FC. In the case of “CTCGAGGATATCAAGATCTGGCCTCGGCCTTTTATCTGGAACCTCTAGCTAGCCGACTCACTATAGGGATAATCGCCCTGAGCAAAGACC” it was 0.811 ± 0.0782 log2FC. As to “CTCGAGGATATCAAGATCTGGCCTCGGCATTTTATGTGGAACCTCTAGCTAGCCGACTCACTATAGGGATAATCGCCCTGAGCAAAGACC”, the binding signal stood at 2.99 ± 0.0772 log2FC. In the case of “CTCGAGGATATCAAGATCTGGCCTCGGCTTGCTAAAAGGAACCTCTAGCTAGCCGACTCACTATAGGGATAATCGCCCTGAGCAAAGACC” it was -0.271 ± 0.11 log2FC; in that of “CTCGAGGATATCAAGATCTGGCCTCGGCGTTTTAGGTGGAACCTCTAGCTAGCCGACTCACTATAGGGATAATCGCCCTGAGCAAAGACC”, -0.0193 ± 0.12 log2FC; in that of “CTCGAGGATATCAAGATCTGGCCTCGGCTCAGTAAAAGGAACCTCTAGCTAGCCGACTCACTATAGGGATAATCGCCCTGAGCAAAGACC”, 1.56 ± 0.0915 log2FC. For “CTCGAGGATATCAAGATCTGGCCTCGGCGTCTTAAAAGGAACCTCTAGCTAGCCGACTCACTATAGGGATAATCGCCCTGAGCAAAGACC”, the binding signal was determined as 1.44 ± 0.067 log2FC. The figure for “CTCGAGGATATCAAGATCTGGCCTCGGCATCATAAAAGGAACCTCTAGCTAGCCGACTCACTATAGGGATAATCGCCCTGAGCAAAGACC” is 2.56 ± 0.0828 log2FC; for “CTCGAGGATATCAAGATCTGGCCTCGGCGTTTTATCGGGAACCTCTAGCTAGCCGACTCACTATAGGGATAATCGCCCTGAGCAAAGACC” it is 1.63 ± 0.0875 log2FC; for “CTCGAGGATATCAAGATCTGGCCTCGGCCCACTAAAAGGAACCTCTAGCTAGCCGACTCACTATAGGGATAATCGCCCTGAGCAAAGACC” it is 1.42 ± 0.114 log2FC. The sequence “CTCGAGGATATCAAGATCTGGCCTCGGCGAGCTAAAAGGAACCTCTAGCTAGCCGACTCACTATAGGGATAATCGCCCTGAGCAAAGACC” yielded a binding signal of -0.842 ± 0.11 log2FC. “CTCGAGGATATCAAGATCTGGCCTCGGCGTTTTACATGGAACCTCTAGCTAGCCGACTCACTATAGGGATAATCGCCCTGAGCAAAGACC” displayed a binding signal of 2.03 ± 0.0856 log2FC. As to “CTCGAGGATATCAAGATCTGGCCTCGGCTTTTTACATGGAACCTCTAGCTAGCCGACTCACTATAGGGATAATCGCCCTGAGCAAAGACC”, the binding signal amounted to 2.12 ± 0.0858 log2FC. The figure for “CTCGAGGATATCAAGATCTGGCCTCGGCTTTTTAATCGGAACCTCTAGCTAGCCGACTCACTATAGGGATAATCGCCCTGAGCAAAGACC” is 1.1 ± 0.0911 log2FC. On to “CTCGAGGATATCAAGATCTGGCCTCGGCCTTATAAAAGGAACCTCTAGCTAGCCGACTCACTATAGGGATAATCGCCCTGAGCAAAGACC”, for which the binding signal is 2.88 ± 0.0949 log2FC.

In turn, “CTCGAGGATATCAAGATCTGGCCTCGGCTTTTTACGAGGAACCTCTAGCTAGCCGACTCACTATAGGGATAATCGCCCTGAGCAAAGACC” yielded a binding signal of 3.37 ± 0.0866 log2FC. In the case of “CTCGAGGATATCAAGATCTGGCCTCGGCGCGTGGCGAGGAACCTCTAGCTAGCCGACTCACTATAGGGATAATCGCCCTGAGCAAAGACC” it was -0.862 ± 0.192 log2FC; in that of “CTCGAGGATATCAAGATCTGGCCTCGGCATTTTAGATGGAACCTCTAGCTAGCCGACTCACTATAGGGATAATCGCCCTGAGCAAAGACC”, 0.542 ± 0.096 log2FC; in that of “CTCGAGGATATCAAGATCTGGCCTCGGCGGCGTAAAAGGAACCTCTAGCTAGCCGACTCACTATAGGGATAATCGCCCTGAGCAAAGACC”, 0.246 ± 0.0968 log2FC.

In the case of “CTCGAGGATATCAAGATCTGGCCTCGGCCTTTTAAGTGGAACCTCTAGCTAGCCGACTCACTATAGGGATAATCGCCCTGAGCAAAGACC”, the binding signal is 1.38 ± 0.0835 log2FC. In the case of “CTCGAGGATATCAAGATCTGGCCTCGGCCTTTTAACAGGAACCTCTAGCTAGCCGACTCACTATAGGGATAATCGCCCTGAGCAAAGACC” it was 1.89 ± 0.0877 log2FC.

“CTCGAGGATATCAAGATCTGGCCTCGGCGACCTAAAAGGAACCTCTAGCTAGCCGACTCACTATAGGGATAATCGCCCTGAGCAAAGACC” displayed a binding signal of -0.787 ± 0.0956 log2FC. The figure for “CTCGAGGATATCAAGATCTGGCCTCGGCGAGTTAAAAGGAACCTCTAGCTAGCCGACTCACTATAGGGATAATCGCCCTGAGCAAAGACC” is 0.985 ± 0.0828 log2FC; for “CTCGAGGATATCAAGATCTGGCCTCGGCTATCTAAAAGGAACCTCTAGCTAGCCGACTCACTATAGGGATAATCGCCCTGAGCAAAGACC” it is -0.377 ± 0.118 log2FC.
